Tau fibril ThT = tau fibrillization inhibition (ThT binding); P10636; Potency, µM (titrated, usually from 57.4 µM), hits mostly inhibitors; AID 1460; recombinant tau K18 P301L, heparin-induced fibrillization, ThT fluorescence; 270,000 tested, 2.1% active; further: nearly all actives have a fitted effect of over 55% in size
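Aggregation was driven by heparin (20 uM final) acting on recombinant tau […] bearing P301L in 100 mM sodium acetate pH 7; fibrils were detected with Thioflavin T.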
JMJD2E inh = blocks human JMJD2E demethylase activity; JMJD2E catalytic domain, FDH-coupled NADH fluorescence (FDH is formaldehyde dehydrogenase); Potency, µM (top dose mostly 57.1 µM), hits mostly inhibitors; AID 2147; 230,000 tested, 1.6% active; active means well fitted inhibition curve with a large enough effect, not every such curve was filed as active; inconclusive means small, poorly fitted or top-dose-only effect, or another doubt; inactive means no such curve, though single readings can be large or run the other way; further: nearly all actives have a fitted effect of over 50% in size
Target sequence (B2RXH2 1-337 limits assumed): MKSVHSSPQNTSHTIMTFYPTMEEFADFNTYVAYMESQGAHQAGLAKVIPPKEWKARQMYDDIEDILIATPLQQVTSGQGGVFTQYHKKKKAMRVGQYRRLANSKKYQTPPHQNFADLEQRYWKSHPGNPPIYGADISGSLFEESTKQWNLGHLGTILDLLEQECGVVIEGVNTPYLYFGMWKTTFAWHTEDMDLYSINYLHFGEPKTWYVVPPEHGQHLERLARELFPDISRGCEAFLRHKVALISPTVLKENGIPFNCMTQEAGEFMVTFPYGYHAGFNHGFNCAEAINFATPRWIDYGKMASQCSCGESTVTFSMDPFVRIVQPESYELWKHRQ
Tau fibril FP = inhibitors of human tau fibril formation | Potency, µM (highest dose often 57.7 µM), usual class: inhibitors | AID 1468 | 280,000 tested, 0.39% active | K18 P301L tau heparin fibrillization, Alexa594 FP, 6 h | P10636; further: nearly all actives have a fitted effect of over 55% in size
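K18 P301L tau (15 uM unlabeled/0.24 uM Alexa 594-labeled, final) + compound + heparin 20 uM final; 100 mM NaOAc pH 7; 6 hr 37 C; ThT 30 uM final added, 1 hr RT; FP ex 555/em 632 nm.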
HPGD block = inhibitors of human 15-hydroxyprostaglandin dehydrogenase (HPGD); P15428; purified HPGD, NADH fluorescence kinetic, PGE2 substrate; Potency, µM, most hits filed as inhibitors; 150,000 tested, 4.3% active; AID 894; active means well fitted inhibition curve with a large enough effect, not every such curve was filed as active; inconclusive means small, poorly fitted or top-dose-only effect, or another doubt; inactive means no such curve, though single readings can be large or run the other way
Target sequence (P15428 whole entry, looked up): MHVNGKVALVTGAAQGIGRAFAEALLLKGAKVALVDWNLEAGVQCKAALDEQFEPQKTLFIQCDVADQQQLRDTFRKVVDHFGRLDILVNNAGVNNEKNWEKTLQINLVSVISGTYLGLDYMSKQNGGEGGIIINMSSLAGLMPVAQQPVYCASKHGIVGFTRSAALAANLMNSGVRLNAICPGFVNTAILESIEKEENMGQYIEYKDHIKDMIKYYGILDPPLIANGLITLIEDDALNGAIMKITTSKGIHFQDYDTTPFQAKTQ
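NADH formation kinetics: reaction with 30 uM PGE2 and 1 mM NAD+ (final), 20 nM enzyme, Tris-HCl pH 8 with Tween 20, after 15 min compound preincubation at room temperature. Fluorescence change, last versus first of five reads.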
Tau fluor cs = counter-screen for tau fibril formation inhibitors. tau K18 P301L (four-repeat tau fragment) Alexa594 fluorescence, heparin fibrillization. Potency, µM (series often up to 57.7 µM). 280,000 tested, 0.93% active; further: nearly all actives have a fitted effect of over 55% in size
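Human K18 P301L tau (15 uM unlabeled plus 0.24 uM Alexa 594-labeled, final) in 100 mM sodium acetate pH 7 was mixed with compound and 20 uM heparin and incubated 6 hr at 37 C.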
ALDH1A1 inh = ALDH1A1 (human) enzyme inhibition; P00352; Potency, µM (top dose mostly 75.3 µM), usual class: inhibitors; 220,000 tested, 7.3% active; Purified ALDH1A1, NADH fluorescence, propionaldehyde substrate; AID 1030; active means well fitted inhibition curve with a large enough effect, not every such curve was filed as active; inconclusive means small, poorly fitted or top-dose-only effect, or another doubt; inactive means no such curve, though single readings can be large or run the other way
Large screens that a line does not name were inactive; [ ] = another dose, or the depositor's remark. Sampled rows, rich in hits. Any-hit rate of the full collection: about 9.9%. Unless noted, the call rests on the fitted dose curve; in most records, active means well fitted curve in the direction sought with a large enough effect; inconclusive means small, poorly fitted or top-dose-only effect, or another doubt; inactive means no such curve, though single readings can be large; an effect the other way counts as inactive or inconclusive.

COCCCn1c(-c2ccco2)nc2ccccc2c1=O	ALDH1A1 inh 22.4µM
CCOC(=O)/C(=C\C=C1/Sc2ccccc2N1CC)C(C)=O	Tau fibril ThT inconclusive
COc1cc2c(cc1OC)CN(c1ccc(-c3ccccc3OC)nn1)CC2	Tau fibril ThT inconclusive, HPGD block 35.5µM
COc1ccc(N2C(=O)CC(SCC(=O)O)C2=O)cc1 (stereo not given)	ALDH1A1 inh inconclusive
O=C(CN(C(=O)CNC(=O)c1ccco1)c1ccc2c(c1)OCO2)NC1CCCCC1	ALDH1A1 inh inconclusive
CCOc1ccc(S(=O)(=O)NCCc2csc3nc(-c4ccc(F)cc4)nn23)cc1	none (no result: JMJD2E inh, HPGD block, ALDH1A1 inh)
Cc1sc(C(C2C(=O)CC(C)(C)CC2=O)C2C(=O)CC(C)(C)CC2=O)cc1[N+](=O)[O-]	Tau fibril ThT inconclusive, JMJD2E inh inconclusive, ALDH1A1 inh 12.6µM (no result: HPGD block)
O=C(Nc1ccc(Br)cc1)C(Cc1ccccc1)NS(=O)(=O)c1cccc2nsnc12 (stereo not given)	none (no result: JMJD2E inh, HPGD block, ALDH1A1 inh)
Cc1ccccc1-n1c(SCC(=O)N/N=C/c2sccc2C)nc2ccccc2c1=O	ALDH1A1 inh inconclusive
Cc1cccc(NC(=S)NCc2cccn2C)c1	none
CCn1c(COc2ccc(=O)n(-c3ccccc3)n2)n[nH]c1=S	none (no result: HPGD block)
CCOc1ccc2[nH]c(=O)c(CN(CCO)C(c3nnnn3C3CCCCC3)C(C)C)cc2c1 (stereo not given)	JMJD2E inh inconclusive, ALDH1A1 inh 13µM
CCOC(=O)N1CCN(C(=O)CSc2nnc(C3COc4ccccc4O3)o2)CC1 (stereo not given)	Tau fibril ThT inconclusive, ALDH1A1 inh 32µM
CCCCn1c(SCC(=O)Nc2ccccc2C(F)(F)F)nc2ccsc2c1=O	ALDH1A1 inh 28.2µM
Cc1ccc(CNS(=O)(=O)c2ccc3c(c2)OCCO3)cc1	none
Cc1ccc(S(=O)(=O)N2CCC(=O)N(CCO)CC2)cc1	none
O=C(Nc1ccc(Cl)cc1Cl)c1cc(S(=O)(=O)N2CCCCCC2)ccc1F	none (no result: JMJD2E inh, HPGD block, ALDH1A1 inh)
CC(C)(C)NC(=O)c1cc([N+](=O)[O-])ccc1N1CCCCC1	none
CSc1ccc(CNc2ccc(C)cc2)cc1	Tau fibril ThT inconclusive, Tau fluor cs inconclusive
Cc1cc(C(=O)N/N=C/c2ccc([N+](=O)[O-])cc2)c2ccccc2n1	none (no result: HPGD block)
O=C(c1cc(C2CC2)on1)N1CCN(c2ccccc2)CC1	Tau fibril ThT inconclusive, ALDH1A1 inh 28.2µM
Cc1ccc(CN2CCN(Cc3cccc4nccnc34)CC2CCO)cc1 (stereo not given)	none (no result: HPGD block, ALDH1A1 inh)
CCCc1cc(-c2[nH]ncc2-c2ccc3c(c2)OCCCO3)c(O)cc1O	Tau fibril ThT inconclusive, JMJD2E inh inconclusive, Tau fibril FP inconclusive, Tau fluor cs 10µM[quencher], ALDH1A1 inh inconclusive
Clc1ccc(-c2ccc(C=Nc3ccc(N4CCOCC4)cc3)o2)cc1	Tau fibril ThT inconclusive, JMJD2E inh inconclusive, ALDH1A1 inh 3.5µM
Cc1cccc(CNc2ncncc2-c2ccccc2Cl)c1	none (no result: Tau fibril ThT, JMJD2E inh, Tau fibril FP, HPGD block, Tau fluor cs)
COc1ccc(-c2cnc3nc[nH]c(=O)c3n2)cc1	HPGD block inconclusive, ALDH1A1 inh inconclusive
Cc1ccc(N2CC(C(=O)NCc3ccc4c(c3)OCO4)CC2=O)cc1C (stereo not given)	ALDH1A1 inh 14µM
O=C1C(Cl)=C(N2CCN(c3ccccc3[N+](=O)[O-])CC2)C(=O)c2ccccc21	Tau fibril ThT 3.5µM, Tau fibril FP 10µM, Tau fluor cs 8.9µM[quencher], ALDH1A1 inh 7.1µM
CC1CCc2nc(NC(=O)Cc3cccs3)sc2C1 (stereo not given)	JMJD2E inh inconclusive, ALDH1A1 inh 20µM
Nc1cc(N)nc(SCC(=O)N2CCN(C(=O)c3ccco3)CC2)n1	ALDH1A1 inh inconclusive
COc1cc(Nc2nc(-c3ccccc3)c3cc(C)ccc3n2)cc(OC)c1OC	Tau fibril ThT 16µM, Tau fibril FP inconclusive, Tau fluor cs inconclusive
O=C(NCc1ccco1)c1ccc(CNc2c(N3CCCCC3)c(=O)c2=O)cc1	HPGD block 14µM
CN(C)c1ccc(NC(=O)CSC2=Nc3ccccc3C3=NC(CC(=O)NCc4ccc5c(c4)OCO5)C(=O)N23)cc1 (stereo not given)	Tau fibril ThT inconclusive, Tau fluor cs inconclusive (no result: JMJD2E inh, HPGD block, ALDH1A1 inh)
O=C(O)CC1S/C(=N/N=C/c2ccc(-c3ccc(Cl)c([N+](=O)[O-])c3)o2)NC1=O (stereo not given)	Tau fibril ThT 7.08µM, ALDH1A1 inh inconclusive (no result: HPGD block)
S=c1[nH]c2cc(Cl)ccc2s1	JMJD2E inh inconclusive, HPGD block 28µM, ALDH1A1 inh 2.8µM
CCOc1ccc(CC(=O)NNC(=S)Nc2ccccc2)cc1Br	Tau fibril ThT inconclusive, ALDH1A1 inh 31.6µM
CNC(=S)N/N=C/c1ccc(OCC(=O)Nc2c(C)cc(C)cc2C)c(OC)c1	Tau fibril ThT inconclusive
COc1ccc(CN[C@H](C)C(=O)O)cc1	none (no result: Tau fibril ThT, JMJD2E inh, Tau fibril FP, Tau fluor cs)
C/C(=N\NC(=O)c1ccccc1-n1cccc1)C1CC1	ALDH1A1 inh 4µM
COc1ccc(C(=O)c2c(C)c3cc(C)ccc3n2CC(O)CN2CCOCC2)cc1 (stereo not given)	Tau fibril ThT inconclusive, ALDH1A1 inh 11µM
CCOc1cc(/C=N\Nc2ccc([N+](=O)[O-])cc2)ccc1OCC(=O)Nc1ccc(C)c(C)c1	Tau fibril ThT 2.2µM, Tau fluor cs inconclusive
O=C1NC(=S)N/C1=C\C=C\c1ccccc1	none (no result: Tau fibril ThT, HPGD block, ALDH1A1 inh)
CC(C)(C)c1nnc(N/N=C/c2ccccc2O)n(N)c1=O	JMJD2E inh 28µM
